Max response and Potency data for 37 compounds are collected here from PubChem BioAssay (NCATS).

“And” between values parts separate entries of the source, which are not always exact repeats. Identical values can stand only once. Inconclusive results are not listed. Values without a mark were called inactive. The source made the active and inactive calls. Calls come from the whole dose curve; as a rule, active = well fitted curve in the direction sought with a large enough effect; inconclusive = small, poorly fitted or top-dose-only effect, or another doubt; inactive = no such curve, though single readings can be large or run the other way. Where a SMILES comes first, the peptide text is derived from it. Bridges are numbered along the chain shown (N, C = ends). [ ]: non-standard residue; d: D form. The star is where a group is joined. Dab(CH2SO3H) = N[C@@H](CCNCS(=O)(=O)O)C(=O)O; X3 = CC[C@@H](C)CCCCC(=O)*; Dab = NCC[C@H](N)C(=O)O
% is set by controls: 0 for no effect and ±100 for the full control effect; potency is the fitted concentration of half-maximal effect.

The assay in a line: qHTS Assay for Identifying Gametocytocidal Compounds (AID 743244).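 For Max response: actives lower the fluorescent signal which means gametocytes are killed.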 As to conditions: P. falciparum 3D7 stage III-V gametocytes, alamarBlue, 72 h; max response: stronger effect = lower value. Put shortly: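 Compounds are pinned into medium, gametocytes (stage III–V, 3D7, 20,000 cells/well) added, and plates held 72 h at 37 °C in 5% CO2. AlamarBlue follows for 24 h before fluorescence reading.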
For `CC(C)NCC1CCc2cc(CO)c([N+](=O)[O-])cc2N1` (configuration not stated), the max response is -6.43%. Take `CCC[C@@H]1C[C@@H](C(=O)N[C@@H]([C@H]2O[C@H](SC)[C@H](OP(=O)(O)O)[C@@H](O)[C@H]2O)[C@H](C)Cl)N(C)C1`: the max response is 4.72% and 1.78%.

Turning to `N[C@H](C(=O)O)[C@@H]1CC(Cl)=NO1`, the max response is 8.42%.

`CCCCCCCC(=O)O`: the max response was 10%. Consider `CCC(=O)OCC(=O)[C@@]1(OC(=O)CC)[C@H](C)C[C@H]2[C@H]3[C@H]([C@@H](O)C[C@@]21C)[C@@]1(C)C=CC(=O)C=C1C[C@H]3Cl`, for which the max response is -4.51%. For `COc1cc([C@@H]2c3cc4c(cc3[C@@H](O[C@@H]3O[C@@H]5CO[C@@H](C)O[C@H]5[C@H](O)[C@H]3O)[C@H]3COC(=O)[C@H]23)OCO4)cc(OC)c1O`, the max response was -3.58%.

Take `CC1=C(/C=C/C(C)=C/C=C/C(C)=C/C=C/C=C(C)/C=C/C=C(C)/C=C/C2=C(C)C(=O)CCC2(C)C)C(C)(C)CCC1=O`: the max response was 6.31%.

`COC(F)(F)C(Cl)Cl`: the max response is 1.97%. On the same count and under the same terms, the figure for `CC1(C)S[C@@H]2[C@H](NC(=O)Cc3ccccc3)C(=O)N2[C@H]1C(=O)O` is 14.5%; for `CCOc1ccc(N=Nc2ccc(N)cc2N)cc1` it is 4.91%. Still for that read-out and setting: the figure for `CC(=O)OCC(=O)[C@@]1(O)CC[C@H]2[C@@H]3C[C@H](C)C4=CC(=O)C=C[C@]4(C)[C@H]3[C@@H](O)C[C@@]21C` is -1.15%; for `CC[C@@]1(O)C(=O)OCc2c1cc1n(c2=O)Cc2cc3c([N+](=O)[O-])cccc3nc2-1` it is 2.02%; for `CCCCC(=O)O[C@]1(C(=O)CO)[C@H](C)C[C@H]2[C@@H]3CCC4=CC(=O)C=C[C@]4(C)[C@@]3(F)[C@@H](O)C[C@@]21C` it is 12.3%. On the same count and under the same terms, the same measure for `CCCC(=O)O[C@]1(C(=O)COC(C)=O)CC[C@H]2[C@@H]3C[C@H](F)C4=CC(=O)C=C[C@]4(C)[C@@]3(F)[C@@H](O)C[C@@]21C`: 9.8%. As to `CCNC(=O)[C@@H]1CCCN1C(=O)[C@H](CCCN=C(N)N)NC(=O)[C@H](CC(C)C)NC(=O)[C@@H](Cc1c[nH]c2ccccc12)NC(=O)[C@H](Cc1ccc(O)cc1)NC(=O)[C@H](CO)NC(=O)[C@H](Cc1c[nH]c2ccccc12)NC(=O)[C@H](Cc1cnc[nH]1)NC(=O)[C@@H]1CCC(=O)N1`, the Potency was 6.31 µM (active).

Consider `CC1=C(/C=C/C(C)=C/C=C/C(C)=C/CO)C(C)(C)CCC1`, for which the max response was 11.8%. As to `CCOC(=O)O[C@]1(C(=O)COC(=O)CC)CC[C@H]2[C@@H]3CCC4=CC(=O)C=C[C@]4(C)[C@H]3[C@@H](O)C[C@@]21C`, the max response was 11.8%. Take `O=C(COc1ccc(Cl)cc1)OCCNC12CC3CC(CC(C3)C1)C2`: the max response was -2.86%. Consider `C=C(NC(=O)C(=C)NC(=O)c1csc(C2=N[C@@H]3c4csc(n4)[C@H]4NC(=O)c5csc(n5)[C@H]([C@](C)(O)[C@@H](C)O)NC(=O)[C@H]5CSC(=N5)C(=CC)NC(=O)C([C@@H](C)O)NC(=O)c5csc(n5)[C@]3(CC2)NC(=O)[C@H](C)NC(=O)C(=C)NC(=O)[C@H](C)NC(=O)C([C@@H](C)CC)NC2C=Cc3c([C@H](C)O)cc(nc3C2O)C(=O)O[C@@H]4C)n1)C(N)=O` (some centres not stated), for which the Potency is 11.2 µM (active). As to `O=S(=O)(O)c1cc(O)c2c(N=Nc3ccc(Nc4ccccc4)c4c(S(=O)(=O)O)cccc34)cc(S(=O)(=O)O)cc2c1`, the max response was -8.84%. With `IC(I)I`, the max response was 8.07%. In the case of `CC(Oc1ccccc1)C(=O)N[C@@H]1C(=O)N2[C@@H]1SC(C)(C)[C@@H]2C(=O)O` (some centres not stated), the max response was 15.7%. Take `CCCCCCCCCCCC[n+]1ccc2ccccc2c1`: the Potency was 1.78 µM (active). Turning to `CC[C@@H](C)CCCCC(=O)N[C@@H](CCNCS(=O)(=O)O)C(=O)N[C@H](C(=O)N[C@@H](CCNCS(=O)(=O)O)C(=O)N[C@H]1CCNC(=O)[C@H]([C@@H](C)O)NC(=O)[C@H](CCNCS(=O)(=O)O)NC(=O)[C@H](CCNCS(=O)(=O)O)NC(=O)[C@H](CC(C)C)NC(=O)[C@@H](CC(C)C)NC(=O)[C@H](CCNCS(=O)(=O)O)NC1=O)[C@@H](C)O` (X3-[Dab(CH2SO3H)]T[Dab(CH2SO3H)][Dab][Dab(CH2SO3H)][dL]L[Dab(CH2SO3H)][Dab(CH2SO3H)]T; lactam 4-C), the max response is 5.78%. On the same count and under the same terms, the same measure for `CC1=CCC(C(C)(C)O)CC1` (configuration not stated): -0.0478%; for `CC1(C)S[C@@H]2[C@H](NC(=O)C(N)c3ccccc3)C(=O)N2[C@H]1C(=O)OC1OC(=O)c2ccccc21` (some centres not stated): 16.4%. Consider `O=C(O)c1cc(=O)c2c3nc4ccccc4oc-3cc(=O)c2[nH]1`, for which the max response was -14.4%. Turning to `CC(C)(C)NC(=O)[C@@H]1C[C@@H]2CCCC[C@@H]2CN1C[C@@H](O)[C@H](Cc1ccccc1)NC(=O)[C@H](CC(N)=O)NC(=O)c1ccc2ccccc2n1`, the Potency was 10 µM (active).

Consider `O=C(Nc1cccc(C(F)(F)F)c1)c1cc(Br)cc(Br)c1O`, for which the max response was -2.44%. With `CCCCCCCCCCCCCC[n+]1ccc(C)cc1`, the Potency was 7.94 µM (active). Consider `C#C[C@]1(O)CC[C@H]2[C@@H]3CCC4=C/C(=N/O)CC[C@@H]4[C@H]3CC[C@@]21CC`, for which the max response is -2.15%. Regarding `O=S(=O)(O)O`, the max response was -4.98%. In the case of `O=CCCCC=O`, the max response is -1.12%. Still for that read-out and setting: the same measure for `C[C@@H]1C[C@H]2[C@@H]3CCC4=CC(=O)C=C[C@]4(C)[C@@]3(F)[C@@H](O)C[C@]2(C)[C@@]1(O)C(=O)COP(=O)(O)O`: 10.9%; for `COCC(=O)Nc1cc(Sc2ccccc2)ccc1N=C(NC(=O)OC)NC(=O)OC`: -1.05%; for `CC[C@H]1OC(=O)C[C@@H](O)[C@H](C)[C@@H](O[C@@H]2O[C@H](C)[C@@H](O)[C@H](N(C)C)[C@H]2O)[C@@H](CCN2C[C@H](C)C[C@H](C)C2)C[C@@H](C)C(=O)/C=C/C(C)=C/[C@@H]1CO[C@@H]1O[C@H](C)[C@@H](O)[C@@H](OC)[C@H]1OC`: -0.81%.

As to `C#CCOc1ccc2c(C)cc(=O)oc2c1`, the max response is 7.39%.
